36 compounds from PubChem BioAssay (NCATS) can be followed below.

Several values for one entry are separate records, joined by “and”; a condition that tells them apart may be missing. Equal entries are not always repeated. Inconclusive results are not listed. Entries that show only a call come without a potency. Activity calls are given as the source filed them. Calls follow the shape of the dose curve; as a rule, active = well fitted inhibition curve with a large enough effect; inconclusive = small, poorly fitted or top-dose-only effect; inactive = flat fitted curve, though single readings scatter.
Potency is read from the fitted curve at half-maximal effect.

The subject of the first experiment is HEK293T. Kind of experiment: qHTS assay to identify novel small-molecules to repurpose for Merkel cell carcinoma treatment (AID 1296009). Also: nearly all actives have a fitted effect of over 60% in size. To be noted: MCC and control cell lines, CellTiter-Glo viability, 72 h; at 44.8 µM (top of the series). In outline:
(§1)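 Dose-response viability screen; 72 hr exposure at 37 degree celsius; CellTiter-Glo added, 10 min room temperature, luminescence read; RLUs scaled between no-cell and DMSO wells.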
As to `O=C(O)c1cc(-c2ccccc2)nc2ccccc12`, the call was inactive.

In the case of `OC[C@@H](O)[C@H](O)[C@H](O)[C@@H](O)CO`, the compound was classed as inactive.

In the case of `CCN1CCC[C@H]1CNC(=O)c1cc(S(N)(=O)=O)ccc1OC`, the compound was classed as inactive.

Consider `C[C@@H](O)[C@H]1C(=O)N2C(C(=O)O)=C(S[C@@H]3CN[C@H](C(=O)N(C)C)C3)[C@H](C)[C@H]12`, for which the result was inactive.

For `CC(=O)CCCCn1c(=O)c2c(ncn2C)n(C)c1=O`, the result was inactive.

`COc1ccccc1N1CCN(CCCNc2cc(=O)n(C)c(=O)n2C)CC1`: the call was inactive.

Turning to `CS(=O)c1ccc(-c2nc(-c3ccc(F)cc3)c(-c3ccncc3)[nH]2)cc1` (configuration not stated), the compound was called inactive.

Consider `Cc1cnc(C(=O)O)c[n+]1[O-]`, for which the result was inactive.

`CCN(CC)CCNC(=O)c1ccc(N)cc1`: the compound was called inactive.

Consider `CN(C)CCC(c1ccccc1)c1ccccn1` (configuration not stated), for which the call was inactive.

Regarding `CCOC(=O)C1=C(N)Oc2ccc(Br)cc2C1C(C#N)C(=O)OCC` (configuration not stated), the compound was classed as inactive.

As for `CCCNC(=O)NS(=O)(=O)c1ccc(Cl)cc1`, the compound was called inactive.

`COc1cc2ncnc(-n3nc(-c4ccccn4)nc3N)c2cc1OC`: the compound was called inactive.

For another experiment, the system named is MCC-13. The description is as above. The following applies: MCC and control cell lines, CellTiter-Glo viability, 72 h; series mostly up to 46 µM. In outline: as §1
For `O=C(O)c1cc(-c2ccccc2)nc2ccccc12`, the Potency entry was “inactive”.

For the compound `OC[C@@H](O)[C@H](O)[C@H](O)[C@@H](O)CO`, the Potency entry is “inactive”.

Consider `O=C(NC1CCOCC1)c1ccc(-c2cc(-c3cn[nH]c3-c3ccccn3)ccn2)cc1`, for which the Potency result is “inactive”.

`CCN1CCC[C@H]1CNC(=O)c1cc(S(N)(=O)=O)ccc1OC`: the Potency entry is “inactive”.

In the case of `COc1ccc(C2CC(c3ccccc3)=NN2c2ccc(S(N)(=O)=O)cc2)cc1` (configuration not stated), the Potency result was “inactive”.

As for `Clc1ccc(Cn2c(CN3CCCC3)nc3ccccc32)cc1`, the Potency result was “inactive”.

For the compound `O=C(O)Cc1cccc2ccccc12`, the Potency entry is “inactive”.

For the compound `C[C@@H](O)[C@H]1C(=O)N2C(C(=O)O)=C(S[C@@H]3CN[C@H](C(=O)N(C)C)C3)[C@H](C)[C@H]12`, the Potency result is “inactive”.

For `CC(=O)Oc1cc2c(s1)CCN(C(C(=O)C1CC1)c1ccccc1F)C2` (configuration not stated), the Potency result is “inactive”.

Take `CC(=O)CCCCn1c(=O)c2c(ncn2C)n(C)c1=O`: the Potency result is “inactive”.

As to `O=C(CCN1CCN(C(=O)OCc2cc(Cl)cc(Cl)c2)CC1)c1ccc2[nH]c(=O)oc2c1`, the Potency entry is “inactive”.

`COc1ncc(-c2ccc3nccc(-c4ccnnc4)c3c2)cc1NS(=O)(=O)c1ccc(F)cc1F`: the Potency was 833 nM (active).

Turning to `O=C(O)CCc1nc(-c2ccccc2)c(-c2ccccc2)o1`, the Potency entry is “inactive”.

Turning to `CNC(=O)c1ccc2cc(C3(O)CCn4cncc43)ccc2c1` (configuration not stated), the Potency result is “inactive”.

Take `COc1ccccc1N1CCN(CCCNc2cc(=O)n(C)c(=O)n2C)CC1`: the Potency entry is “inactive”.

For `CS(=O)c1ccc(-c2nc(-c3ccc(F)cc3)c(-c3ccncc3)[nH]2)cc1` (configuration not stated), the Potency result is “inactive”.

Consider `CC(C)C(=O)Oc1ccc(CO)cc1[C@H](CCN(C(C)C)C(C)C)c1ccccc1`, for which the Potency result was “inactive”.

As to `Cc1cnc(C(=O)O)c[n+]1[O-]`, the Potency result is “inactive”.

On to `CC[C@]1(O)C[C@@H]2CN(CCc3c([nH]c4ccccc34)[C@@](C(=O)OC)(c3cc4c(cc3OC)N(C)[C@H]3[C@@](O)(C(=O)OC)[C@H](OC(C)=O)[C@]5(CC)C=CCN6CC[C@]43[C@@H]65)C2)C1`, for which the Potency is 119 nM (active) and 1.19 µM (active).

Regarding `COc1ccc2cc(-c3nc(-c4ccc(S(C)=O)cc4)[nH]c3-c3ccncc3)ccc2c1` (configuration not stated), the Potency entry is “inactive”.

With `CCN(CC)CCNC(=O)c1ccc(N)cc1`, the Potency entry is “inactive”.

As to `CC(C)(C)c1cc(C(=O)O)c(NC(=O)Nc2ccc3[nH]ncc3c2)s1`, the Potency result is “inactive”.

Consider `COc1ccc2c(Oc3ccc(NC(=O)c4c(C)n(CC(C)(C)O)n(-c5ccccc5)c4=O)nc3)ccnc2c1`, for which the Potency entry is “inactive”.

On to `NC(=O)c1ccc2nc(-c3ccc(Oc4ccc(Cl)cc4)cc3)[nH]c2c1`, for which the Potency entry is “inactive”.

For `CCOc1ccc(Nc2nc(-c3c(C)nc4ccccn34)cs2)cc1`, the Potency was 37.2 nM (active).

With `O=C(O)c1ccccc1C(=O)Nc1ccc(-c2ccccc2)cc1`, the Potency entry was “inactive”.

With `CN(C)CCC(c1ccccc1)c1ccccn1` (configuration not stated), the Potency entry is “inactive”.

For the compound `COC(=O)[C@@H]1[C@H]2C[C@H]3c4[nH]c5ccccc5c4CCN3C[C@@H]2CC[C@@H]1O`, the Potency result is “inactive”.

`Cc1ccccc1C(C(=O)NC1CCCCC1)N(C(=O)Cn1ccnc1C)c1cccc(F)c1` (configuration not stated): the Potency result was “inactive”.

In the case of `Cc1c(NC(=O)c2ccc(C(C)(C)C)cc2)cccc1-c1cn(C)c(=O)c(Nc2ccc(C(=O)N3CCOCC3)cc2)n1`, the Potency entry is “inactive”.

With `CCOC(=O)C1=C(N)Oc2ccc(Br)cc2C1C(C#N)C(=O)OCC` (configuration not stated), the Potency result was “inactive”.

As to `Cc1ccc(Nc2cc(-c3cccc(N4C(=O)c5ccccc5C4=O)c3)ncn2)cc1NS(C)(=O)=O`, the Potency entry is “inactive”.

For `CC(C)[C@H](CO)Nc1nc(Nc2ccc(C(=O)O)c(Cl)c2)c2ncn(C(C)C)c2n1`, the Potency entry was “inactive”.

For `CCCNC(=O)NS(=O)(=O)c1ccc(Cl)cc1`, the Potency entry was “inactive”.

As for `COc1cc2ncnc(-n3nc(-c4ccccn4)nc3N)c2cc1OC`, the Potency entry is “inactive”.

The subject of the next experiment is MCC-26. The experiment is described as above. The following applies: MCC and control cell lines, CellTiter-Glo viability, 72 h; series mostly up to 46 µM. In outline:
as §1
For orientation: In ATP-based viability assays light output follows the ATP content of the culture.
Take `O=C(O)c1cc(-c2ccccc2)nc2ccccc12`: the Potency entry is “inactive”.

As to `OC[C@@H](O)[C@H](O)[C@H](O)[C@@H](O)CO`, the Potency result is “inactive”.

`O=C(NC1CCOCC1)c1ccc(-c2cc(-c3cn[nH]c3-c3ccccn3)ccn2)cc1`: the Potency result is “inactive”.

On to `CCN1CCC[C@H]1CNC(=O)c1cc(S(N)(=O)=O)ccc1OC`, for which the Potency entry was “inactive”.

In the case of `COc1ccc(C2CC(c3ccccc3)=NN2c2ccc(S(N)(=O)=O)cc2)cc1` (configuration not stated), the Potency result is “inactive”.

With `Clc1ccc(Cn2c(CN3CCCC3)nc3ccccc32)cc1`, the Potency entry is “inactive”.

`O=C(O)Cc1cccc2ccccc12`: the Potency result is “inactive”.

As to `C[C@@H](O)[C@H]1C(=O)N2C(C(=O)O)=C(S[C@@H]3CN[C@H](C(=O)N(C)C)C3)[C@H](C)[C@H]12`, the Potency result was “inactive”.

As for `O=C(CCN1CCN(C(=O)OCc2cc(Cl)cc(Cl)c2)CC1)c1ccc2[nH]c(=O)oc2c1`, the Potency result is “inactive”.

On to `COc1ncc(-c2ccc3nccc(-c4ccnnc4)c3c2)cc1NS(=O)(=O)c1ccc(F)cc1F`, for which the Potency is 372 nM (active).

With `O=C(O)CCc1nc(-c2ccccc2)c(-c2ccccc2)o1`, the Potency result was “inactive”.

For `CNC(=O)c1ccc2cc(C3(O)CCn4cncc43)ccc2c1` (configuration not stated), the Potency entry was “inactive”.

Regarding `COc1ccccc1N1CCN(CCCNc2cc(=O)n(C)c(=O)n2C)CC1`, the Potency entry was “inactive”.

As for `CS(=O)c1ccc(-c2nc(-c3ccc(F)cc3)c(-c3ccncc3)[nH]2)cc1` (configuration not stated), the Potency result is “inactive”.

On to `CC(C)C(=O)Oc1ccc(CO)cc1[C@H](CCN(C(C)C)C(C)C)c1ccccc1`, for which the Potency entry is “inactive”.

On to `Cc1cnc(C(=O)O)c[n+]1[O-]`, for which the Potency result is “inactive”.

Take `COc1ccc2cc(-c3nc(-c4ccc(S(C)=O)cc4)[nH]c3-c3ccncc3)ccc2c1` (configuration not stated): the Potency result is “inactive”.

Take `CC(C)(C)c1cc(C(=O)O)c(NC(=O)Nc2ccc3[nH]ncc3c2)s1`: the Potency entry was “inactive”.

As for `COc1ccc2c(Oc3ccc(NC(=O)c4c(C)n(CC(C)(C)O)n(-c5ccccc5)c4=O)nc3)ccnc2c1`, the Potency entry is “inactive”.

Take `O=C(O)c1ccccc1C(=O)Nc1ccc(-c2ccccc2)cc1`: the Potency result was “inactive”.

For the compound `CN(C)CCC(c1ccccc1)c1ccccn1` (configuration not stated), the Potency result was “inactive”.

Regarding `COC(=O)[C@@H]1[C@H]2C[C@H]3c4[nH]c5ccccc5c4CCN3C[C@@H]2CC[C@@H]1O`, the Potency result is “inactive”.

Turning to `O=C(Nc1ccccc1-c1cn2c(CN3CCNCC3)csc2n1)c1cnc2ccccc2n1`, the Potency was 33200 nM (active).

With `Cc1ccccc1C(C(=O)NC1CCCCC1)N(C(=O)Cn1ccnc1C)c1cccc(F)c1` (configuration not stated), the Potency entry is “inactive”.

In the case of `Cc1c(NC(=O)c2ccc(C(C)(C)C)cc2)cccc1-c1cn(C)c(=O)c(Nc2ccc(C(=O)N3CCOCC3)cc2)n1`, the Potency entry was “inactive”.

For `CCOC(=O)C1=C(N)Oc2ccc(Br)cc2C1C(C#N)C(=O)OCC` (configuration not stated), the Potency result is “inactive”.

With `Cc1ccc(Nc2cc(-c3cccc(N4C(=O)c5ccccc5C4=O)c3)ncn2)cc1NS(C)(=O)=O`, the Potency entry was “inactive”.

Consider `CCCNC(=O)NS(=O)(=O)c1ccc(Cl)cc1`, for which the Potency result is “inactive”.

In the case of `COc1cc2ncnc(-n3nc(-c4ccccn4)nc3N)c2cc1OC`, the Potency entry was “inactive”.
